Bioassay records as filed in PubChem.
Most compounds without a hit are left out; they make up all but 13% or so of the library.
FMDV antiviral: antivirals against foot and mouth disease virus. FMDV antiviral cell-based qHTS. Potency, µM (top dose mostly 57.9 µM), for inactives: at the highest dose activity change, negative = inhibition, hits mostly inhibitors. 1.2% of 410,000 active. AID 1159524; calls by dose curve; tested in HEK293T cells; further: read-out not given here; potency means the concentration at half of the fitted maximal effect; on the % scale 0 is the no-effect control and ±100 the full control effect; nearly all actives have a fitted effect of over 45% in size
Lassa entry inh: inhibitors of Lassa virus binding or cell entry | AID 540256 | Potency, µM (doses to about 37.9 µM), for inactives: top-dose activity change, negative = inhibition, hits mostly inhibitors | Lassa virus pseudotype entry inhibition, cell reporter | 1.2% of 300,000 active; calls by dose curve; tested in HEK293 cells; further: potency means the concentration at half of the fitted maximal effect; on the % scale 0 is the no-effect control and ±100 the full control effect; nearly all actives have a fitted effect of over 50% in size
CHX counter: counter-screen for Shiga toxin inhibitors: cycloheximide protein synthesis inhibition; cell reporter, cycloheximide protein synthesis inhibition counterscreen; 12% of 300,000 active; max response, %; in the data active means max response mostly above about 13%, no sharp cut-off; inactive means mostly below about 14%; further: read at 38.3 µM for the half of the compounds with a filed dose; 0% is about no effect
Marburg entry inh: Marburg virus entry inhibition. Marburg virus pseudotyped entry inhibition, cell reporter. Potency, µM (doses to about 37.8 µM), for inactives: at the top dose activity change, negative = inhibition, most hits filed as inhibitors. 1.8% of 300,000 active. AID 540276; calls by dose curve; tested in HEK293 cells; further: potency means the concentration at half of the fitted maximal effect; on the % scale 0 is the no-effect control and ±100 the full control effect
Shiga toxin inh: Shiga toxin inhibition | 9.2% of 290,000 active | AID 2315 | inhibition, % at 38.7 µM | Vero cells, Shiga toxin protein synthesis inhibition reporter; in the data active means inhibition mostly above about 28%, no sharp cut-off; inactive means mostly below about 43%; further: 0% is about no effect
HCV inhibitor: inhibitors of hepatitis C virus infection; Potency, µM (titrated, usually from 41.8 µM), for inactives: top-dose activity change, negative = inhibition, most hits filed as inhibitors; 3.4% of 340,000 active; Huh7.5.1 HCVcc-Cre infection, luciferase reporter, 44 h; AID 651820; active means well fitted inhibition curve with a large enough effect; inconclusive means small, poorly fitted or top-dose-only effect, or another doubt; inactive means no such curve, though single readings can be large or run the other way; further: potency means the concentration at half of the fitted maximal effect; on the % scale 0 is the no-effect control and ±100 the full control effect
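Whole-lifecycle infectious HCVcc-Cre system; cells 1,000/well, compound then virus (~0.5 moi) added 4 h after plating, 44 h culture. Luciferase read 15 sec following 15 min substrate incubation, room temp.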
* marks the source's active call; other numbers are inactive results; u = inconclusive; x = no result shown; [ ] = dose if it differs, or a comment.

SMILES | FMDV antiviral | Lassa entry inh | CHX counter | Marburg entry inh | Shiga toxin inh | HCV inhibitor
CC1CCCN(c2ccc(C(=O)Nc3ccc4c(c3)OCO4)cc2[N+](=O)[O-])C1 (stereo not given) | u | u | 17.0* | u | -40.5 | u
CCOc1ccc(CN2CCN(C(=O)c3cccc4ccccc34)CC2)cc1 | u | x | -0.8 | x | -4.3 | 7.08µM*
O=C(Nc1ccc(F)c(Cl)c1)Nc1ccc(Cl)cn1 | 11.5% | x | -1.0 | x | 14.4 | u
COc1cccc(OC)c1C(=O)Nc1nc2cc3c(cc2s1)OCO3 | -19.1% | 23.3%[46.1 µM] | -2.0 | 0.2%[46.1 µM] | 16.4 | -2.1%
CCOC(=O)c1cnc(SCc2ccc(C)cc2)nc1N | 48.0% | u | 32.9* | -1.7% | 106.5* | -13.5%
COC(=O)C1=C(c2ccc(OC(F)(F)F)cc2)C[C@@H]2CC[C@H]1N2C(=O)NCc1cccc2ccccc12 | 12.6µM* | x | x | x | x | 10µM*
COCCNC(=O)c1ccc2c(c1)ncn2-c1cc(C)ccc1OC | -21.4% | 8.3%[46.1 µM] | x | x | x | x
Cc1ccc(C)c(N2CCN(S(=O)(=O)c3ccc4c(c3)CC(C)N4C(=O)C3CC3)CC2)c1 (stereo not given) | -26.0% | u | -3.1 | u | -1.6 | u
Cc1ccc(-c2nn3c(=O)c(C)nnc3s2)cc1 | x | -19.3% | 26.7* | u | 23.4 | 15.6%
O=C(NC1CCCC1)C(C1CC1)n1c(C2CC2)nc2ccccc21 (stereo not given) | -5.6% | x | x | x | x | x
Clc1ccc2nc(N3CCCCC3)[nH]c2c1 | 0.3% | -25.9% | 37.0* | -22.5% | 79.5* | u
O=C(O)c1ccc(-n2c(O)c(/C=C3\C=Nc4ccccc43)c(=O)[nH]c2=O)cc1 | -7.3% | 14.9%[46.1 µM] | -0.8 | -15.2%[46.1 µM] | 2.4 | 14.5%
Cc1csc(NC(=O)c2ccc(C)c([N+](=O)[O-])c2)n1 | -47.7% | u | 41.9* | u | 45.1 | -22.4%
Cc1ccc(C(=O)Nc2ccc(NC(=O)c3cccs3)cc2)cc1C | 2.0% | 9.1%[46.1 µM] | x | x | x | x
CCc1nnc(NC(=O)CSCc2cc(=O)n3nc(C(C)C)sc3n2)s1 | u | x | 0.8 | x | 4.4 | 15.3%
COc1ccc(-c2c(C)nc3c(-c4ccsc4)cnn3c2N)cc1 | 21.7% | x | 33.3* | x | 85.2* | -5.4%
COc1ccc(NC(=O)N(C)C[C@H]2OCc3cnnn3CCCC(=O)N([C@@H](C)CO)C[C@H]2C)c(OC)c1 | 0.0% | x | x | x | x | x
COc1cc2c(cc1NC(=O)COc1ccc(Cl)cc1)oc1ccccc12 | -26.9% | 12.2%[46.1 µM] | x | 22.2%[46.1 µM] | x | x
O=c1c2cnn(-c3ccc(F)cc3)c2ncn1Cc1cccc(Cl)c1 | 0.0% | u | x | u | x | x
NC(=O)c1ccc2nc(NC(=O)c3ccc(N)cc3)sc2c1 | 13.0% | u | 19.5* | u | 33.5* | -25.3%
O=C1c2ccccc2S(=O)(=O)N1CC(O)COc1ccc(Br)cc1 (stereo not given) | 12.8% | 17.2% | 28.1* | u | 33.4 | -0.2%
CCc1nnc(NS(=O)(=O)c2ccc(N=Cc3c(C)[nH]n(-c4ccc(C)c(C)c4)c3=O)cc2)s1 | -14.3% | 8.3% | 11.7* | 4.0% | 10.1 | 35.9%
COc1ccccc1OCC(=O)Nc1nc(-c2ccc(Br)cc2)ns1 | -3.0% | 11.3%[46.1 µM] | x | -5.1%[46.1 µM] | x | x
O=S(=O)(c1ccc2c(c1)OCCO2)N1CCC(c2nc3ccccc3[nH]2)CC1 | u | -4.4% | -2.3 | u | -15.5 | 3.8%
COc1ccc(Sc2cnn(-c3ccccc3)c(=O)c2Cl)cc1 | u | u | 1.8 | -0.9% | -12.4 | -12.0%
SMILES | FMDV antiviral | Lassa entry inh | CHX counter | Marburg entry inh | Shiga toxin inh | HCV inhibitor
Cc1cc(C)nc(NC(=O)c2ccc(C)c([N+](=O)[O-])c2)n1 | -9.2% | 1.0% | 2.2 | -26.4% | -8.8 | u
Cc1cc(C)n2nc(S(=O)(=O)N(CC(C)C)CC(C)C)nc2n1 | 8.1% | x | -1.1 | x | -7.1 | 14.2%
Cc1csc(-c2cccnc2)n1 | 3.6% | u | -2.4 | 0.0% | 11.8 | -80.2%
COc1cccc(C(=O)NNC(=O)c2cccnc2)c1 | 4.2% | 4.9%[46.1 µM] | 7.2 | 8.8%[46.1 µM] | -6.6 | -6.7%
COc1ccc(OCC(=O)NCCc2c[nH]c3ccccc23)cc1 | -10.3% | -26.0%[46.1 µM] | 0.8 | -17.5%[46.1 µM] | 2.2 | -14.9%
COC(=O)C1=Nc2ccccc2/C1=C\c1c(O)n(-c2ccc(Br)cc2)c(=O)[nH]c1=O | 20µM* | -1.3% | 1.4 | -17.8% | -12.7 | u
CCOc1ccc(CCN2C(=S)N([C@@H](CC(C)C)CN3CCCC3CN3C(=S)NC[C@@H]3Cc3ccc(O)cc3)C[C@@H]2Cc2ccc(O)cc2)cc1 (stereo not given in full) | u | x | x | x | x | 11.2µM*
COc1cc2c(cc1NC(=O)/C=C/c1cc(OC)c(OC)c(OC)c1)oc1ccccc12 | u | u | -4.7 | 8.91µM* | -11.2 | 8.91µM*
CCCCCCNC(=O)c1cn(CC)c2cc(N3CCN(C)CC3)c(F)cc2c1=O | -20.7% | x | -4.4 | x | -8.8 | 10µM*
CN(CC(=O)Nc1cc(S(=O)(=O)N2CCCC2)ccc1Cl)Cc1ccc2c(c1)OCO2 | -20.3% | x | x | x | x | 6.31µM*
Cn1c(SCc2ccccc2)nnc1-c1ccc(O)cc1 | 60.2% | u | 31.2* | 6.2% | 65.7* | 7.0%
CCOc1ccc(NC(=O)c2cccs2)c([N+](=O)[O-])c1 | 65.7% | u | 87.4* | u | 120.4* | u
COc1ccc(C(=O)N2CCN(c3cnn(-c4ccccc4)c(=O)c3Cl)CC2)cc1 | 1.1% | 13.0%[46.1 µM] | 8.3 | 6.9%[46.1 µM] | -10.6 | -0.9%
CCC1c2ccc(C)n2CCN1C(=O)Nc1ccccc1C(=O)OC (stereo not given) | -28.3% | 0.1% | 6.9 | -29.0% | -5.5 | -24.1%
COCCN(C(=O)CSc1n[nH]c(-c2ccccc2)n1)c1c(N)n(Cc2ccccc2)c(=O)[nH]c1=O | -12.5% | 2.5% | x | -0.5% | x | 24.9%
Cc1nn(-c2ccccc2)c(C)c1/C=N/O | 0.3% | 11.7% | 13.7* | 11.0% | 14.9 | 2.0%
C[n+]1ccc(/C=C/c2ccccc2O)c2ccccc21 | -14.3% | -2.5% | -1.9 | 2.7%[46.1 µM] | -5.8 | -18.2%
C[C@H](NC(=O)[C@H]1N2C(=O)c3ccccc3C2SC1(C)C)C(=O)N1CCN(C)CC1 (stereo not given in full) | 8.9% | 1.0%[46.1 µM] | -2.1 | -9.0%[46.1 µM] | 1.9 | 10.3%
C=CCSc1nnc(-c2sc(-c3ccccc3)nc2C)n1C | 23.9% | 1.9% | 41.6* | -0.1% | 16.6 | -10.0%
COc1ccc(/C=N/Nc2cc(N3CCCC3)nc(N3CCCC3)n2)cc1 | u | 3.16µM* | 18.1 | u | 21.2 | 7.08µM*
CC(=O)N1CCC(=NNc2nc3ccccc3s2)CC1 | 48.3% | x | 45.2* | x | 91.4* | 1.3%
